Test [1] can be described thus: qHTS profiling of the MIPE4 collection as inhibitors of Plasmodium falciparum (3D7) proliferation (AID 743344).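 Note: scaled between DMSO vehicle wells and 0.29 µM artemisinin as full inhibition.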 As to conditions: P. falciparum 3D7 in erythrocytes, SYBR Green DNA fluorescence, 72 h; at 28.5 µM. The procedure, abridged: (§1)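 Parasite DNA was quantified by SYBR Green I fluorescence (ex 485, em 535 nm) after overnight lysis in saponin/Triton buffer at room temperature. Cultures at 0.3% parasitemia and 2.5% hematocrit were first exposed to compound for 72 h at 37 C; signals were normalised to artemisinin (0.29 uM) and vehicle wells.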

The nature of test [2]: qHTS profiling of the MIPE4 collection as inhibitors of Plasmodium falciparum (DD2) proliferation (AID 743345). To be noted: P. falciparum Dd2 in erythrocytes, SYBR Green DNA, 72 h; at 28.5 µM unless noted. The method, boiled down:
as §1

A short description of test [3]: qHTS profiling of the MIPE4 collection as inhibitors of Plasmodium falciparum (DD2) proliferation (Rep 2) (AID 743346). As to conditions: P. falciparum Dd2 in erythrocytes, SYBR Green DNA, 72 h; at 28.5 µM. The method, boiled down:
as §1
A general note: In qHTS, concentration-response curves come from the screen itself.

The nature of test [4]: qHTS profiling of the MIPE4 collection as inhibitors of Plasmodium falciparum (HB3) proliferation (AID 743347).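 Note: plate controls were DMSO vehicle wells for no effect and artemisinin wells for full effect.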 To be noted: P. falciparum HB3 in erythrocytes, SYBR Green DNA, 72 h; at 28.5 µM. The method, boiled down: as §1

From PubChem BioAssay (NCATS) come the findings set out here.

Molecules are shown by their SMILES.

Regarding `O=c1[nH]c2ccc(Cl)cc2c(N[C@@H]2CN3CCC2CC3)c1-c1nc2ccccc2[nH]1`, the parasite growth, % of DMSO control in test [1] was found to be 5.05%. The parasite growth remaining, % of DMSO control (lower = more inhibition) in test [2] was found to be 5.74%. For the same compound, in test [3], the parasite growth, % of control (lower = inhibition) stood at 8.84%. Besides, the growth, % of control in test [4] amounted to 2.7%.

`CC=C(C)C(=O)O[C@H]1C(C)=C2[C@@H]3OC(=O)[C@@](C)(O)[C@@]3(O)[C@@H](OC(=O)CCC)C[C@](C)(OC(C)=O)[C@@H]2[C@@H]1OC(=O)CCCCCCC` showed a parasite growth, % of DMSO control in test [1] of 15.2%. Besides, the parasite growth remaining, % of DMSO control (lower = more inhibition) in test [2] worked out at 8.2%. Moreover, the parasite growth, % of control (lower = inhibition) in test [3] came out at 16.2%. In test [4], this compound gave a growth, % of control of 8.71%.

As for `CC(C)(C)[C@]1(O)C[C@@H]2OC(=O)C[C@@]23C(=O)O[C@@H]2OC(=O)[C@H](O)C213` (some centres not stated), in test [1], the parasite growth, % of DMSO control stood at 95%. In addition, in test [2], the parasite growth remaining, % of DMSO control (lower = more inhibition) is 99.7%. Further, in test [3], the parasite growth, % of control (lower = inhibition) is 81.5%. This compound came in with a growth, % of control in test [4] of 75.6%.

`CCC(=O)OC1CCC2C3CCC4=CC(=O)CC[C@@]4(C)C3CC[C@]12C` (some centres not stated) displayed a parasite growth, % of DMSO control in test [1] of 89.9%. Also, the parasite growth remaining, % of DMSO control (lower = more inhibition) in test [2] is 96.4%. For the same compound, in test [3], the parasite growth, % of control (lower = inhibition) worked out at 125%. Further, in test [4], the growth, % of control was determined as 94.7%.

Take `CCc1c(C(=O)C(N)=O)c2c(OCC(=O)O)cccc2n1Cc1ccccc1`: the parasite growth, % of DMSO control in test [1] stood at 111%. Besides, the parasite growth remaining, % of DMSO control (lower = more inhibition) in test [2] amounted to 97.5%. Also, in test [3], the parasite growth, % of control (lower = inhibition) is 83.8%. The same compound showed a growth, % of control in test [4] of 99.7%.

`C=C1C[C@H]2[C@H]3CCC(=O)[C@@]3(C)CC[C@@H]2[C@@]2(C)C=CC(=O)C=C12` came in with a parasite growth, % of DMSO control in test [1] of 51.5%. Further, the parasite growth remaining, % of DMSO control (lower = more inhibition) in test [2] stood at 90.6%. The parasite growth, % of control (lower = inhibition) in test [3] worked out at 50.5%. In test [4], this compound had a growth, % of control of 29%.

With `CC(C)(O)C=CC(=O)[C@](C)(O)[C@H]1[C@H](O)C[C@]2(C)[C@@H]3CC=C4[C@@H](C=C(O)C(=O)C4(C)C)[C@]3(C)C(=O)C[C@@]12C`, the parasite growth, % of DMSO control in test [1] was found to be 5.63%. In addition, the parasite growth remaining, % of DMSO control (lower = more inhibition) in test [2] stood at 7.06%. Besides, in test [3], the parasite growth, % of control (lower = inhibition) is 21.6%. Besides, the growth, % of control in test [4] was found to be 7.62%.

For `O=C1CCC[C@@H]2[C@H]3CCCN4CCC[C@@H](CN12)[C@@H]34`, the parasite growth, % of DMSO control in test [1] is 91.5%. Besides, in test [2], the parasite growth remaining, % of DMSO control (lower = more inhibition) amounted to 97.9%. For the same compound, the parasite growth, % of control (lower = inhibition) in test [3] is 95.1%. The growth, % of control in test [4] worked out at 96.2%.

With `CC(C)N(CCNC(=O)CN1CCCC1=O)C(C)C`, the parasite growth, % of DMSO control in test [1] worked out at 101%. Besides, in test [2], the parasite growth remaining, % of DMSO control (lower = more inhibition) was found to be 17.4%. In test [3], the parasite growth, % of control (lower = inhibition) was determined as 121%. Besides, the growth, % of control in test [4] was 108%.

The compound `CCN(CC)C(=O)c1ccc(C2=CC3(CCNCC3)Oc3cccc(O)c32)cc1` yielded a parasite growth, % of DMSO control in test [1] of 21.1%. Also, the parasite growth remaining, % of DMSO control (lower = more inhibition) in test [2] was 42.1%. In addition, in test [3], the parasite growth, % of control (lower = inhibition) was 14.4%. Besides, in test [4], the growth, % of control amounted to 38.8%.

For the compound `CN1[C@H]2CC(O)C[C@H]1[C@H]1O[C@H]12` (some centres not stated), in test [1], the parasite growth, % of DMSO control was found to be 11.1%. In test [2], the parasite growth remaining, % of DMSO control (lower = more inhibition) was 12.2%. In test [3], the parasite growth, % of control (lower = inhibition) came out at 28.8%. For the same compound, the growth, % of control in test [4] is 7.31%.

The compound `CN[C@@H]1Cc2cccc3[nH]c(=O)n(c23)C1` showed a parasite growth, % of DMSO control in test [1] of 92.4%. The parasite growth remaining, % of DMSO control (lower = more inhibition) in test [2] worked out at 105%. Moreover, the parasite growth, % of control (lower = inhibition) in test [3] amounted to 82.7%. The growth, % of control in test [4] is 85.5%.

`c1ccc2c(CN3CCNCC3)cccc2c1` displayed a parasite growth, % of DMSO control in test [1] of 85.3%. Further, the parasite growth remaining, % of DMSO control (lower = more inhibition) in test [2] came out at 53.1%. In test [3], the parasite growth, % of control (lower = inhibition) was 43.2%. Also, the growth, % of control in test [4] was found to be 109%.
